ChEMBL document CHEMBL1961873, “Compounds: GSK PKIS; Assays: Nanosyn kinase panel” (2012)

Assays:
[1] = target: T1, Serine/threonine-protein kinase D2 (Homo sapiens) (UniProt Q9BZL6); settings: at 1 µM;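 also: mean value of PRKD2 inhibition, from the GSK PKIS screening panel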
T1 sequence (whole entry): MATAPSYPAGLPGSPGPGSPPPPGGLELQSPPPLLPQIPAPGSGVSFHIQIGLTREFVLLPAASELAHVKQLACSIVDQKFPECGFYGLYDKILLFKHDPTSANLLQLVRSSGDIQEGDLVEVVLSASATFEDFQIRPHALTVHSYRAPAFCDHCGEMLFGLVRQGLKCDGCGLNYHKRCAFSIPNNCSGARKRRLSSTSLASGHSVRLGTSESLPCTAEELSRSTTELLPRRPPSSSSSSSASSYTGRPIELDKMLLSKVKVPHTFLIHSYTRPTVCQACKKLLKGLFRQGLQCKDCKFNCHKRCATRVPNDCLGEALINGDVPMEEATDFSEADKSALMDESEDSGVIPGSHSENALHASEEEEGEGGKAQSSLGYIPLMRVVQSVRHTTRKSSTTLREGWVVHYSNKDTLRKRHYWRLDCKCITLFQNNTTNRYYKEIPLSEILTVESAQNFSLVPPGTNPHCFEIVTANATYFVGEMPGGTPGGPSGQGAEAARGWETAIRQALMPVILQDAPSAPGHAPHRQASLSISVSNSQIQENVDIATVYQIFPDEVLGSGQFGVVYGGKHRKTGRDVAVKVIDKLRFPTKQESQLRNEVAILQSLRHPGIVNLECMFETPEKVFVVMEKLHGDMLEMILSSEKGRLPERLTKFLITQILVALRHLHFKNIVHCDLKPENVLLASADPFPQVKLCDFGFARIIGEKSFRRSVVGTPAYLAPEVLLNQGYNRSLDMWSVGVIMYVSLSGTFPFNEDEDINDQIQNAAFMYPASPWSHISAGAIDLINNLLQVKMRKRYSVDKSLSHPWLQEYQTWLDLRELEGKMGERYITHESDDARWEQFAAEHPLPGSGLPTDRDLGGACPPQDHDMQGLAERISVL

[2] = target: T2, Serine/threonine-protein kinase D3 (Homo sapiens) (UniProt O94806); settings: at 0.1 µM
T2 sequence (whole entry): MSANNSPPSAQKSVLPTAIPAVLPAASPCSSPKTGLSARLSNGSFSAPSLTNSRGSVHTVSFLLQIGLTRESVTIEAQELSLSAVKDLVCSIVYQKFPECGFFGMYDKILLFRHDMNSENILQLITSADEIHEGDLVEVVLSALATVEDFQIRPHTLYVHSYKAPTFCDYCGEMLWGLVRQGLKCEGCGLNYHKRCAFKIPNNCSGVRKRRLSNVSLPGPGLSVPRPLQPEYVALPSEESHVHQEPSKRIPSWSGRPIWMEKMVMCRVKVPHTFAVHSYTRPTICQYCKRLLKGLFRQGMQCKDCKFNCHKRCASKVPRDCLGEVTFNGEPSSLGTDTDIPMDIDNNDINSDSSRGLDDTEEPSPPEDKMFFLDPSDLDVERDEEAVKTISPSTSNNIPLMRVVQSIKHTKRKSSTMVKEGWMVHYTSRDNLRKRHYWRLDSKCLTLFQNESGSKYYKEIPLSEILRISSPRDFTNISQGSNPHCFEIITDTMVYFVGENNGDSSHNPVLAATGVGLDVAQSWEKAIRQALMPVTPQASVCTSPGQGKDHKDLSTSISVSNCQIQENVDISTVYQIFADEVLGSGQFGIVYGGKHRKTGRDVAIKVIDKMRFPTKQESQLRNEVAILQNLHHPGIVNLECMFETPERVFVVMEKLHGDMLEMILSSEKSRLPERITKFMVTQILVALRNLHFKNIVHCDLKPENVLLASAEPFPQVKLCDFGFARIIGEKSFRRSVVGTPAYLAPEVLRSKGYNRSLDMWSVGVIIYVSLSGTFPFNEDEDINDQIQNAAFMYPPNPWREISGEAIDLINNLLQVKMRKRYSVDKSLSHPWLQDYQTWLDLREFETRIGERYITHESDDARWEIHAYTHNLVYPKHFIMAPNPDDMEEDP

[3] = target: T2, Serine/threonine-protein kinase D3 (Homo sapiens); settings: at 1 µM
[4] = target: T3, cGMP-dependent protein kinase 1 (Homo sapiens) (UniProt Q13976); settings: at 0.1 µM
T3 sequence (whole entry): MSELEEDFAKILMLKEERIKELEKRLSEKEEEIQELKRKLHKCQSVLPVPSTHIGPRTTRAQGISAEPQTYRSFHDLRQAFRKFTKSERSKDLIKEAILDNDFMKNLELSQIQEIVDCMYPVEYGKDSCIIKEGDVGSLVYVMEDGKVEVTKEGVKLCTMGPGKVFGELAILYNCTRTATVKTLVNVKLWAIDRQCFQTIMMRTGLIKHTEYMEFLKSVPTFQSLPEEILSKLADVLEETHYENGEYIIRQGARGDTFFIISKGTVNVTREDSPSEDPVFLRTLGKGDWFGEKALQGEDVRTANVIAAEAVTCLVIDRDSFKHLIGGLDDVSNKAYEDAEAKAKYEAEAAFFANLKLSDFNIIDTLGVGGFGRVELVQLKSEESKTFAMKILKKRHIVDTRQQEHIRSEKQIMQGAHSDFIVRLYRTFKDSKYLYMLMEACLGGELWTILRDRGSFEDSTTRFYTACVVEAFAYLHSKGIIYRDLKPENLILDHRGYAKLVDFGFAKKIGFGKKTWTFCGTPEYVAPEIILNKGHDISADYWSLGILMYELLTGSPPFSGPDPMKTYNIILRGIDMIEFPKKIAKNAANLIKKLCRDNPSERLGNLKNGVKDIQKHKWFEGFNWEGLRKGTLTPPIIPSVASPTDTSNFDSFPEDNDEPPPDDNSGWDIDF

[5] = target: T3, cGMP-dependent protein kinase 1 (Homo sapiens); settings: at 1 µM
[6] = target: T4, cGMP-dependent protein kinase 2 (Homo sapiens) (UniProt Q13237); settings: at 0.1 µM
T4 sequence (whole entry): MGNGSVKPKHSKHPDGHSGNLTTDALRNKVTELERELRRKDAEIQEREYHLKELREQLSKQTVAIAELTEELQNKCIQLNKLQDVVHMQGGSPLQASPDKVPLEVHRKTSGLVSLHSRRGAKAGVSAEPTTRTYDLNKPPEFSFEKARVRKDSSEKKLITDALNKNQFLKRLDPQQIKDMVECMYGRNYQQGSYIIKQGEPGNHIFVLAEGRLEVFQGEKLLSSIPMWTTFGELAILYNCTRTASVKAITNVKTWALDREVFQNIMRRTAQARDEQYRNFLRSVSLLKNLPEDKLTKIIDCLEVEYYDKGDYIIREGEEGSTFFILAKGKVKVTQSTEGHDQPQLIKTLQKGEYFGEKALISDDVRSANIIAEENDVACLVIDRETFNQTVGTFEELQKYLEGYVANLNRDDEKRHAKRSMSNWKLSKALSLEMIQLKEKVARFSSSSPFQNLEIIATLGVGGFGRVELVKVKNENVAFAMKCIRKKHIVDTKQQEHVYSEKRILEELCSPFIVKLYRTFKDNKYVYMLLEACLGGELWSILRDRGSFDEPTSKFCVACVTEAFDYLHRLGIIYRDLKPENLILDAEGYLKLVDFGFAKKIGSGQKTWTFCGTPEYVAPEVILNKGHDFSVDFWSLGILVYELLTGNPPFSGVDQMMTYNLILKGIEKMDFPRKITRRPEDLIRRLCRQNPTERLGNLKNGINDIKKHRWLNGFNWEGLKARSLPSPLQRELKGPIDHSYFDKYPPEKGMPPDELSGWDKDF

[7] = target: T4, cGMP-dependent protein kinase 2 (Homo sapiens); settings: at 1 µM
[8] = target: T5, cAMP-dependent protein kinase catalytic subunit PRKX (Homo sapiens) (UniProt P51817); settings: at 0.1 µM
T5 sequence (whole entry): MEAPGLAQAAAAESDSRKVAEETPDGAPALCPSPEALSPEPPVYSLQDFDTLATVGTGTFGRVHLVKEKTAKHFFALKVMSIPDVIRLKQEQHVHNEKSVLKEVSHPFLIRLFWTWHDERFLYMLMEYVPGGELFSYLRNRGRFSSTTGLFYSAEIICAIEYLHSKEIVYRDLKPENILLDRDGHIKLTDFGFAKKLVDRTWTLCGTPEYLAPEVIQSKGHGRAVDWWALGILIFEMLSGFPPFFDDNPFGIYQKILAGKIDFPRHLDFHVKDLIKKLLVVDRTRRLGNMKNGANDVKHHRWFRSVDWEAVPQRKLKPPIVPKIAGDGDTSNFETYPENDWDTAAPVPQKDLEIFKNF

[9] = target: T5, cAMP-dependent protein kinase catalytic subunit PRKX (Homo sapiens); settings: at 1 µM
[10] = target: Rho-associated protein kinase 1 (Homo sapiens) (UniProt Q13464); settings: at 0.1 µM;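 also: values are mean percent inhibition of ROCK1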
Rho-associated protein kinase 1 (Homo sapiens), sequence (Q13464 2-1354 limits assumed): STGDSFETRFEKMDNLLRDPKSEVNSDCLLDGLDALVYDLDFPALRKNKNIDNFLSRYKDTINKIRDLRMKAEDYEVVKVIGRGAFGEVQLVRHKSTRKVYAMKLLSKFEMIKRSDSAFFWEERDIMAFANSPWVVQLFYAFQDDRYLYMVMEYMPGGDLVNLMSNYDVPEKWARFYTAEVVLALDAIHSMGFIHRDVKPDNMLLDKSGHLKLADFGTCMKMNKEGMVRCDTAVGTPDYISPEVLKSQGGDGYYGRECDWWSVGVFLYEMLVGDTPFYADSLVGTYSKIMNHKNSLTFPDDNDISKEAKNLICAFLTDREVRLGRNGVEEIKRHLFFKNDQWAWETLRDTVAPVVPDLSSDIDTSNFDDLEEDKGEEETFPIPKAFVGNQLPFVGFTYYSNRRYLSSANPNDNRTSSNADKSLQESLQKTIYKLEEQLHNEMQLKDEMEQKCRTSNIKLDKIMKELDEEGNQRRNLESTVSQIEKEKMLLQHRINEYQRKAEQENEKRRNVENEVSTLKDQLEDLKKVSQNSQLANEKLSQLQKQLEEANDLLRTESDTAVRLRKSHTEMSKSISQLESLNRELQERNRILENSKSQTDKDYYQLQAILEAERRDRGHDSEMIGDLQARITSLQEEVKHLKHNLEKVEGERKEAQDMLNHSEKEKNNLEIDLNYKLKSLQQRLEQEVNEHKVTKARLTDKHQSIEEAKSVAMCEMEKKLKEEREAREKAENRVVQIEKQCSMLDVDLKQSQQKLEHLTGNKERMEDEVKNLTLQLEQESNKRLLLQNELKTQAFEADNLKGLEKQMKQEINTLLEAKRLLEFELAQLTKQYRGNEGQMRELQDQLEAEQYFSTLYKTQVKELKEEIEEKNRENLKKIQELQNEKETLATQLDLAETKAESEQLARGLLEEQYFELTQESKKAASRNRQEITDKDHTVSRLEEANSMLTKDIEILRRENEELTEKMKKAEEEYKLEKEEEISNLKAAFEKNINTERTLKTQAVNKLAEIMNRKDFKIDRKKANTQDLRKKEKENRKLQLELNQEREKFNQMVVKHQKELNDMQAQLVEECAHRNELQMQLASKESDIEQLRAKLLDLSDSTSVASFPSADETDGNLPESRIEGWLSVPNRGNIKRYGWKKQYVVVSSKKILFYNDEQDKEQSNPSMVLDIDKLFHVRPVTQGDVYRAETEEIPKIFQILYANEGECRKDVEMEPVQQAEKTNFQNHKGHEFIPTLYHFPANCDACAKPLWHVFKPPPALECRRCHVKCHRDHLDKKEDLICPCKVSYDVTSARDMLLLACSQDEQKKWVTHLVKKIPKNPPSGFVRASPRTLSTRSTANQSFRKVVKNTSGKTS

Compound | inhibition [1] [%] | inhibition [2] [%] | inhibition [3] [%] | inhibition [4] [%] | inhibition [5] [%] | inhibition [6] [%] | inhibition [7] [%] | inhibition [8] [%] | inhibition [9] [%] | inhibition [10] [%]
NS(=O)(=O)c1cccc(-c2ccc3c(NC(=O)C4CC4)n[nH]c3c2)c1 | -0.76 | -0.43 | 0.3 | 0.48 | 0.57 | 0.6 | 1.3 | 0.01 | 1.02 | 1.29
O=C1NC(=O)C(c2ccccc2Cl)=C1Nc1cccc(O)c1 | 2.71 | 2.73 | 2.86 | 2.17 | 3.29 | 1.54 | 4.57 | 2.14 | 4.07 | 3.29
CCn1c(-c2nonc2N)nc2cncc(C(=O)N3CC[C@H](N)C3)c21 | 8.24 | 3.97 | 7.57 | 57 | 82.5 | 72.7 | 83.7 | 31.8 | 73.4 | –
CCn1c(-c2nonc2N)nc2cnc(Oc3cccc(NC(=O)c4ccc(OCCN5CCOCC5)cc4)c3)cc21 | 4.52 | 2.2 | 2.69 | 60.5 | 76.6 | 27.3 | 66.3 | 18.6 | 63.1 | –
COC(=O)Nc1nc2cc(Oc3cccc(NC(=O)Nc4cc(C(F)(F)F)ccc4F)c3)ccc2[nH]1 | 1.8 | 0.2 | 2.71 | 2.33 | 2.11 | 1.2 | 6.47 | 0.81 | 2.2 | -0.55
NC(=O)c1cccc(Nc2nccc(Nc3cccc4[nH]ncc34)n2)c1 | 5 | -3.05 | 4.5 | -0.53 | 5.24 | 0.86 | 7.93 | 7.81 | 9.23 | 0.94
O=C1NC(=O)C(N2CCc3ccccc32)=C1c1ccc(Cl)cc1 | 4.56 | 5.53 | 6.02 | 3.3 | 4.19 | 2.11 | 4.33 | 1.91 | 0.77 | 1.88
CC1=C(C(=O)Nc2ccc3[nH]ncc3c2)C(c2ccc(F)cc2)NC(=O)N1 (stereo unspecified) | 8.48 | 3.46 | 7.95 | 4.58 | 20.1 | 1.73 | 12.6 | 12.7 | 53.4 | –
COc1cc2ncn(-c3cc(OCc4ccccc4C(F)(F)F)c(C(N)=O)s3)c2cc1OC | -1.87 | 0.67 | -0.49 | 2.93 | 0.86 | 1.68 | 1.12 | 1.89 | 2.8 | 1.68
COc1ccc(-c2coc3ncnc(N)c23)cc1 | 6.47 | 4.56 | 7.56 | 2.84 | 3.68 | 2.51 | 3.93 | 1.76 | 1.11 | 3.01
CCCN1CCC(Oc2cc(Nc3nc(Nc4cccc(F)c4C(N)=O)c4cc[nH]c4n3)c(OC)cc2Cl)CC1 | 8.74 | 0.21 | 17.1 | 1.4 | 3.67 | 0.8 | 3.46 | 7.71 | 7.12 | 0.94
NC(=O)c1ccc(-c2nc(-c3ccccn3)c(-c3ccc4c(c3)OCO4)[nH]2)cc1 | 6.06 | 2.14 | 5.59 | 0.18 | 3.55 | 1.83 | 3.18 | 1.66 | 2.01 | 0.07
Cn1cc(C=C2C(=O)Nc3cccnc32)c2ccccc21 | 9.92 | 3.79 | 10.3 | 1.8 | 3.04 | 1.83 | 3.03 | 0.64 | 0.1 | 1.45
CCn1c(-c2nonc2N)nc2cncc(C(=O)N3CCNCC3)c21 | 4.19 | 5.65 | 4.94 | 5.91 | 9.25 | 6.28 | 7.34 | 3.9 | 3.75 | –
Cc1cccc(-c2n[nH]cc2-c2ccc3ncccc3n2)n1 | 46.9 | 2.2 | 30.5 | 1.36 | 0.89 | 0.94 | 0.72 | 0.91 | 1.8 | 0.48
Cc1nnc(-c2ccc(C)c(-c3ccc(C(=O)Nc4cccc(C#N)c4)cc3)c2)o1 | 3.13 | 2.37 | 3.16 | 0.21 | 2.16 | 1.21 | 3.35 | 0.63 | 1.68 | -0.21
Cc1ccc(NC(=O)c2ccnc(N3CCCC3)c2)cc1-c1ccc(C(=O)NCC2CC2)cc1 | 9.48 | 3.21 | 10.1 | 2.12 | 6.39 | 3.92 | 6.54 | 1.47 | 2.53 | 10
